The record followed here is PubChem BioAssay (EPA / NIEHS).

A structure can be active in one record and inactive in another. Calls of active or inactive are those of the source. The calls were made as follows: active = hit-call score of the fitted dose curve at least 0.9, where 1 is the maximum; inactive = score below 0.9.

This test in a line: APR_HepG2_MicrotubuleCSK_24hr: Apredica 24-hour HepG2 Assay for Microtubule CSK Stabilty (AID 2282909). The following applies: HepG2 microtubule cytoskeleton imaging, actives raise or lower the signal. As to the method: APR_HepG2_24hr is a cell-based, multiplexed-readout assay that uses HepG2, a human liver cell line, with measurements taken at 24 hours after chemical dosing in a 384-well plate.APR_HepG2_MicrotubuleCSK_24hr is one of 10 assay component(s) measured or calculated from the APR_HepG2_24hr assay. It is designed to make measurements of protein conformation, a form of conformation reporter, as detected with fluorescence intensity signals by HCS Fluorescent Imaging technology.Data from the assay component APR_HepG2_MicrotubuleCSK_24hr was analyzed into 1 assay endpoint. This assay endpoint, APR_HepG2_MicrotubuleCSK_24hr, was analyzed with bidirectional fitting relative to DMSO as the negative control and baseline of activity. Using a type of conformation reporter, measures of protein for gain or loss-of-signal activity can be used to understand the signaling at the cellular-level. Furthermore, this assay endpoint can be referred to as a primary readout, because this assay has produced multiple assay endpoints where this one serves a signaling function. To generalize the intended target to other relatable targets, this assay endpoint is annotated to the cell morphology intended target family, where the subfamily is cell conformation.
Cells were treated with dimethyl sulfoxide (DMSO) as a solvent control at a final concentration of 0.5% v/v or with compounds in DMSO with a resulting final DMSO concentration of 0.5% v/v. Compound treatment was done at concentrations of 0.39, 0.78, 1.56, 3.12, 6.24, 12.5, 25, 50, 100, and 200 uM in duplicate on each plate. Cells were treated with compounds for 1, 24, or 72 hr. Carbonyl […] m-chloro-phenylhydrazone (CCCP) and taxol were used as positive controls for mitochondrial function and cytoskeletal stability, respectively; DMSO served as the negative control for this experiment. Cells were fixed by the direct addition of 50 uL formaldehyde in Hank's Balanced Salt Solution (HBSS) to a final concentration of 3.7%. After incubation in the fixation medium for 30 min at room temperature (293-298 K), cells were rinsed twice with HBSS and treated with cell permeabilization buffer (16 uL of 0.5% Triton X-100) for 10 min at room temperature (293-298 K) before labeling. For mitochondrial membrane potential and mitochondrial measurements, pre-fixed cells were incubated with 50 uL of MitoTracker Red CMXRos (Invitrogen) at a concentration of 250 nM for 30 min before fixation. In the remaining cases, post-fixed cells were labeled by incubation with a multiplexed mixture of primary antibodies in HBSS for 60 min at room temperature (293-298 K) to detect immunoreactivity of c-Jun (1:500), phospho-histone H3 (1:100), phospho-histone H2A.x (1:200), p53 (1:400), alpha-tubulin (1:200) and Hoechst 33342 (2 ug/mL). Cells were labeled for multiplexed imaging on two separate plates: a) Hoechst 33342, MitoTracker Red, phospho-histone H3, and alpha-tubulin, and b) Hoechst 33342, phospho-histone H2A.x, and c-Jun. A final rinse with HBSS (50 uL) was performed before analysis. The primary and secondary antibodies for the proteins were phospho-histone H3 (rabbit anti-phospho-histone H3 and FITC-donkey anti-rabbit IgG), phospho-histone H2A.x (mouse anti-phospho-histone H2A.x and FITC-donkey anti-mouse IgG), c-Jun (rabbit anti-phospho-c-Jun and Cy3-donkey anti-rabbit IgG), p53 (sheep anti-p53 and Cy5-donkey anti-sheep IgG), alpha-tubulin (mouse anti-alpha-tubulin and Cy5-donkey anti-mouse IgG). These antibodies are available as the CellCiphr HepG2 assay kit (Millipore).Digital images of each well were captured using a Cellomics ArrayScan VTI (Thermo Scientific Cellomics) (0.8 NA objective, 0.63x optical coupler, and XF-93 filter set) at 20x magnification. The images were acquired using the autofocus feature of the ArrayScan instrument, which entails the following steps. First, the camera focuses on channel 1 (Hoechst 33342), where nuclei are identified. Second, a Z offset of 1 um is used for capturing mitochondria (MitoTracker Red). […]
Consider `N[C@@H](Cc1cc(I)c(Oc2ccc(O)c(I)c2)c(I)c1)C(=O)O`, for which the outcome was inactive. On the same count and under the same terms, the same measure for `CCOC(=O)COc1cc(-n2ncc(C(F)(F)F)c(C)c2=O)c(F)cc1Cl`: “inactive”; for `O=C(c1ccc(O)cc1O)c1ccc(O)cc1O`: “inactive”; for `CCSC(=O)N(CC(C)C)CC(C)C`: “inactive”. For `CCCOC(=O)NCCCN(C)C`, the compound was called inactive. For `CCCCOCCOCCOCc1cc2c(cc1CCC)OCO2`, the half-maximal activity concentration (AC50) was 70 µM (active). On to `CCC(O)=C1C(=O)CC(C(=O)O)CC1=O` (stereo not given), for which the result was inactive. In the case of `O=C(Nc1ccc([N+](=O)[O-])cc1Cl)c1cc(Cl)ccc1O`, the half-maximal activity concentration (AC50) was 0.672 µM (active). Take `C[C@]12C[C@H](O)[C@H]3[C@@H](CCC4=CC(=O)CC[C@@]43C)[C@@H]1CC[C@@H]2C(=O)CO`: the call was inactive. In the case of `Cc1nn(C)c(Oc2ccccc2)c1C=NOCc1ccc(C(=O)OC(C)(C)C)cc1`, the call was inactive. As to `COc1c(Cl)ccc(Cl)c1C(=O)O`, the compound was called inactive.

Regarding `CCCCCOC(=O)COc1cc(N2C(=O)C3=C(CCCC3)C2=O)c(F)cc1Cl`, the outcome was inactive. With `COCCO`, the compound was called inactive. On the same count and under the same terms, the same measure for `CCOC(=O)NCCOc1ccc(Oc2ccccc2)cc1`: “inactive”. In the case of `C#C[C@]1(O)CC[C@H]2[C@@H]3CCC4=CC(=O)CC[C@@H]4[C@H]3CC[C@@]21CC`, the result was inactive. In the case of `CCOC(=O)c1ccc(O)cc1`, the result was inactive. Turning to `N#CSCSc1nc2ccccc2s1`, the compound was called inactive. For the compound `O=C(O)C1(C(=O)Nc2ccc(Cl)cc2Cl)CC1`, the compound was classed as inactive. Turning to `COC(=O)c1c(Cl)nn(C)c1S(=O)(=O)NC(=O)Nc1nc(OC)cc(OC)n1`, the compound was called inactive. Regarding `CC1(C)C(C=C(Cl)Cl)C1C(=O)OCc1cccc(Oc2ccccc2)c1` (stereo not given), the compound was classed as inactive.

With `COC(=O)c1ccccc1C(=O)O`, the outcome was inactive. As to `CCCN(CCC)c1c([N+](=O)[O-])cc(C(F)(F)F)c(N)c1[N+](=O)[O-]`, the result was inactive. Same read-out and setting: the same measure for `COC(=O)CSc1cc(N=c2sc(=O)n3n2CCCC3)c(F)cc1Cl`: “inactive”; for `COC(=O)c1ccc(I)cc1S(=O)(=O)NC(=O)Nc1nc(C)nc(OC)n1`: “inactive”.

On to `CCOC(=O)C(C)Oc1ccc(Oc2cnc3cc(Cl)ccc3n2)cc1` (stereo not given), for which the compound was called inactive. Turning to `CCCCC(CC)CN1C(=O)C2C3C=CC(C3)C2C1=O` (stereo not given), the AC50 was 72.3 µM (active).

On to `COc1nc(C)nc(NC(=O)NS(=O)(=O)c2ccccc2OCCCl)n1`, for which the outcome was inactive. As for `OB(O)O`, the result was inactive. On to `CCCCOC(=O)C(C)Oc1ccc(Oc2ccc(C(F)(F)F)cn2)cc1` (stereo not given), for which the compound was called inactive. Consider `COC(=O)c1ccccc1S(=O)(=O)NC(=O)Nc1nc(OC(F)F)cc(OC(F)F)n1`, for which the outcome was inactive.

With `O=C(c1ccccc1)C1CCCCC1`, the outcome was inactive. `CC(C)(c1ccc(O)cc1)c1ccc(O)cc1`: the concentration at half-maximal activity (AC50) was 103 µM (active) and the result was inactive. Turning to `CCN(Cc1c(F)cccc1Cl)c1c([N+](=O)[O-])cc(C(F)(F)F)cc1[N+](=O)[O-]`, the call was inactive. For `CCNc1nc(N)nc(Cl)n1`, the compound was called inactive. As to `CSC(=O)c1cccc2nnsc12`, the outcome was inactive. The same measure, in the same setting: the same measure for `CCOC(=O)[C@H](C)Oc1ccc(Oc2nc3ccc(Cl)cc3o2)cc1`: “inactive”; for `Oc1ccc(C(c2ccc(O)cc2)C(Cl)(Cl)Cl)cc1`: “inactive”; for `CCN(CC)C(=O)c1cccc(C)c1`: “inactive”. On to `CC(C)CCCCCCc1ccc(O)cc1`, for which the concentration at half-maximal activity (AC50) is 65.4 µM (active).
